Rows were chosen to be rich in hits. Some 2.7% of all compounds tested hit in one or more screens of this group.
Peg3 prom inh: Peg3 promoter activity inhibition; AID 588405; HeLa PEG-Prom luciferase reporter, luminescence, overnight; 360,000 compounds, 1.7% hits; inhibition, % at 20 µM;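 active means inhibition of at least 50% at 20 µM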
KKLEB cytotox: counter-screen for CF NF-kB inhibitors: cytotoxicity | KKLEB CF airway cells viability, ATPlite luminescence, overnight; hits give low values; cells stimulated with P. aeruginosa culture filtrate | activity change (cytotoxicity), % at 5 µM | 360,000 compounds, 0.36% hits;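 active means corrected activity change at or below -50% at 5 µM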
CF NFkB inh: blocks PAF-induced NF-kB reporter in cystic fibrosis cells. 360,000 compounds, 0.86% hits. KKLEB NF-kB-GFP reporter, GFP fluorescence overnight. inhibition, % at 5 µM;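 active means at least 50% inhibition at 5 µM, scaled per plate between neutral and stimulator controls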;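 further: PAF is a Pseudomonas aeruginosa culture filtrate used as stimulus; plate controls were PAF-stimulated DMSO wells for no effect and unstimulated DMSO wells for full effect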
HIF-2a inh: blocks HIF-2a reporter activity | 786-0 RCC cells HIF-2a reporter, luciferase luminescence, overnight | 360,000 compounds, 0.72% hits | inhibition, % at 18.8 µM;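 active means inhibition of the luminescence signal of 40% or more relative to plate controls, in a single-dose primary screen at 18.75 µM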
MITF TRPM1 inh: inhibitors of MITF-driven TRPM1 promoter in melanoma cells; inhibition, % at 12.5 µM; 330,000 compounds, 0.83% hits; SK-MEL-5 TRPM1 promoter luciferase, 24 h; AID 488899;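 active means mean inhibition across replicates of 60% or more, whatever share of single replicates reaches that level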
Shn3 inh set2: reduces Shn3 3'UTR luciferase signal in osteoblasts | inhibition, % at 12.5 µM | Clone20 osteoblast Shn3 3'UTR firefly luciferase, 24 h | 360,000 compounds, 0.52% hits | AID 588674;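 active means mean inhibition of at least 75% with every replicate also reaching 75%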;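 further: 0% = median of neutral control wells and 100% = pilot-screen positive control compound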
An asterisk follows results filed as active; ? = inconclusive; nt = no result given.

SMILES	Peg3 prom inh	KKLEB cytotox	CF NFkB inh	HIF-2a inh	MITF TRPM1 inh	Shn3 inh set2
CN1CCN(CCCNC(=O)c2ccc(/C=C3\Oc4ccccc4N(Cc4ccccc4F)C3=O)cc2)CC1	69*	-19	19	4	34	3
C[C@H](O)[C@H](O)[C@H]1CNc2nc(N)[nH]c(=O)c2N1	-13	9	18	1	-1	8
O=C(O)CSc1nnc(NC(=O)c2ccc3c(c2)OCO3)s1	39	-19	8	41*	20	31
COc1ccc(C)cc1N=Nc1ccc(O)c2ncccc12	49	-7	10	22	72*	90*
O=C(c1cc2nc(-c3ccc(F)cc3)cc(C(F)(F)F)n2n1)N1CCCCC1c1cccnc1 (configuration not stated)	12	-10	31	-4	39	90*
CCC(C)n1c(C)nc2c(c1=O)c1nc3ccccc3nc1n2CCC1=CCCCC1 (configuration not stated)	77*	0	-28	-30	8	42
Cc1ccc(-n2cc(CNCCc3ncc(C)[nH]3)c(-c3ccc(F)cc3)n2)cc1	57*	-10	6	-54	-4	18
CN(C)CCNC(=O)c1ccccc1-c1cc2ccccc2c(=O)o1	1	-8	8	12	-13	-9
Cc1cc(C)n2nc(SCc3cccc(F)c3)nc2n1	-14	2	-16	-25	-46	3
COc1ccc(-c2csc3ncnc(N4CCN(c5ccccc5OC)CC4)c23)cc1	37	-7	16	14	-9	-19
Cc1cc(C)cc(NC(=O)CSc2nc(N)c(NC(=O)c3ccc(Br)o3)c(=O)[nH]2)c1	21	23	-10	11	-7	5
CN(Cc1ccccc1)C(=O)[C@@H]1CCCN1C(=O)[C@@H]1CCCN1C(=O)c1cccc2ccccc12	nt	nt	nt	10	nt	nt
O=C(CNC(=O)c1[nH]cnc1C(=O)NC(c1ccccc1)c1ccccc1)OCc1ccccc1	21	-12	-4	-9	5	4
N#CC(C#N)=NNc1ccc2cn[nH]c2c1	23	-8	79*	3	nt	-23
COc1ccc(NC(=O)Cn2nnc(-c3ccccc3NS(=O)(=O)c3ccccc3)n2)cc1	27	-16	4	28	17	87*
CC1=C(SCc2ccccc2)C(=O)c2ccccc2C1=O	85*	-44	89*	29	70*	78
CC(Cc1cccs1)NC(=O)Nc1ccc(F)cc1 (configuration not stated)	-72	3	4	-110	-16	89*
O=C(O)COc1ccccc1/C=N/NC(=O)c1cc(-c2ccc(Cl)cc2)nc2ccccc12	-4	-1	1	-2	-5	4
O=C(CN(CCO)Cc1ccccc1)N1CCN(S(=O)(=O)c2ccccc2)CC1	2	6	-7	1	nt	-1
CC(=O)Nc1sc(C)c(C)c1C(=O)OCC(=O)Nc1ccccc1	18	-5	4	-37	-17	2
O=C(CCCN1C(=O)/C(=C/c2ccccc2Cl)SC1=S)NNC(=O)c1cccnc1	23	-6	-3	84*	17	9
COc1ccccc1OCC(=O)N/N=C/c1c(O)ccc2ccccc12	63*	-12	-6	3	48	25
COc1ccc(NC(=O)CCCN2C(=O)/C(=C\c3ccco3)SC2=S)cc1	21	-1	5	61*	6	-21
CN1C2CCC1/C(=C\c1ccc(F)cc1)C(=O)/C2=C/c1ccc(F)cc1	18	0	-37	82*	26	23
Cc1ccc(/C=C2\S/C(=N/S(=O)(=O)c3cccs3)NC2=O)cc1	18	2	15	5	-6	-22
SMILES	Peg3 prom inh	KKLEB cytotox	CF NFkB inh	HIF-2a inh	MITF TRPM1 inh	Shn3 inh set2
Cc1ccc(-c2nc3ccccc3[nH]2)cc1NC(=O)c1sc2cc(Cl)ccc2c1Cl	83*	2	-19	-76	-12	-14
c1ccc(-c2ccc(-c3nc(-c4ccccn4)no3)cc2)cc1	97*	-78*	-36	83*	nt	83*
Cn1ccc(NS(=O)(=O)c2cc(Br)ccc2Br)n1	-2	1	1	15	-6	-3
CCOC(=O)c1c(-c2ccc(C)cc2)csc1NC(=O)c1cccc(N2C(=O)CCC2=O)c1	38	-12	21	15	-9	-9
CCOC(=O)c1ccc(NC(=O)c2c(C)[nH]c(C(=O)OCC)c2C)cc1	4	0	7	7	8	-3
Cc1ccc(N(C(=O)CS(=O)CC(=O)Nc2ccc(F)cc2)C(C)C(=O)NC(C)(C)C)cc1 (configuration not stated)	2	-6	-8	-2	-16	4
Cc1c(C(=O)Nc2cccnc2)oc2ccc(Br)cc12	-99	-3	-31	-329	-12	-81
COc1ccc(C(CCNC(C)c2ccccc2)c2ccc(F)cc2)cc1 (configuration not stated)	107*	0	-6	-17	70*	75
Cc1ccc(-c2cc(C(=O)Nc3ccccc3C(N)=O)c3ccccc3n2)o1	52*	-11	-12	7	nt	17
CCN1C(=O)CS/C1=N\S(=O)(=O)c1ccc(Cl)cc1	-14	-10	6	6	-9	8
O=C(NC(c1ccc(Cl)cc1)c1cccnc1)C1CCN(CCOc2ccc(Cl)cc2Cl)CC1 (configuration not stated)	63*	-12	16	-5	nt	-7
Cn1cnc([N+](=O)[O-])c1Sc1nc(N)nc2c1ncn2C1CC(O)C(CO)O1 (configuration not stated)	50*	9	2	23	44	-18
CCOC(=O)C1CCN(C(=O)c2[nH]c(C(F)(F)F)nc2-c2ccccc2)CC1	14	1	5	5	nt	-2
CC1OC(CC(=O)O)CC2=C1C(=O)c1c(O)cccc1C2=O (configuration not stated)	100*	-105*	101*	87*	113*	99*
Cc1cc(C)cc(OCC(=O)Nc2cccc(-c3nnc(-c4ccco4)o3)c2)c1	58*	-10	-44	-102	-14	0
CN1CC(=O)N/C1=N\C(=O)Nc1ccc(O)cc1	5	-14	-14	2	-7	3
CCC(=O)OCC(=O)c1c(N)n(Cc2ccccc2)c(=O)n(C)c1=O	6	-4	-4	3	6	7
CCCC(=O)N1CCN(c2ccc(NC(=O)c3cc4ccccc4o3)cc2Cl)CC1	104*	-11	-2	-65	?	91*
COC(=O)[C@@]1(Sc2ccc(C)cc2)CC(=O)N(C(=O)/C=C/c2ccccc2)[C@@H]1c1ccccc1	nt	nt	nt	5	nt	nt

From PubChem
